Assay outcomes deposited in PubChem by National Center for Advancing Translational Sciences (NCATS).
HT1080 IDH1KD tx = toxicity to HT-1080 IDH1 knockdown cells (counter line). 2% of 360,000 active. Potency, µM (top dose mostly 46.1 µM), for inactives: top-dose activity, negative = toxicity, usual class: cytotoxic. HT-1080 IDH1 knockdown viability, ATP luminescence, 48 h;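 also: potency is read from the fitted curve at half-maximal effect; 0% = DMSO wells and -100% = cell-free medium wells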
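% activity derives from luminescence (CellTiter-Glo), normalised to DMSO and no-cell wells. HT-1080-IDH1KD cells, 750/well, had 48 h compound exposure at 37 °C.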
IL1B secr inh = inhibitors of inflammasome signaling (IL-1 beta secretion) | activity change, % at 57.5 µM | 4.7% of 360,000 active | THP-1 LPS/ATP IL-1B secretion, AlphaLISA, 16 h; stronger effect = lower value | AID 743279; in the data active = activity change below about -50%; inconclusive = mostly about -30% to -49%
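THP-1 cells pretreated 1 hr with compounds (up to 57.5 uM final), then stimulated with LPS (250 ng/mL final) plus ATP (1.25 mM final); secreted IL-1B measured by AlphaLISA after 16 hr, decreased signal indicating inhibition.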
HT1080-NT tox = kills 2HG-producing HT-1080-NT fibrosarcoma cells; HT-1080-NT fibrosarcoma viability, CellTiter-Glo ATP luminescence, 48 h; Potency, µM (top dose mostly 46.1 µM), without a hit: at the top dose activity, negative = less viability, actives largely listed as cytotoxic; 1.6% of 360,000 active;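 also: NT is the 2HG producing partner of a matched IDH1 knockdown line; potency is read from the fitted curve at half-maximal effect; 0% = DMSO-treated cells and -100% = media-only wells without cells; nearly all actives have a fitted effect of over 55% in size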
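Viability of the 2HG-overproducing fibrosarcoma line after 48 hours of compound exposure at 37 degrees C was determined by luminescence with CellTiter-Glo, and concentration-effect curves were then fitted and categorized.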
ELG1 repair inh = ELG1-dependent DNA repair inhibition | 2.3% of 330,000 active | HEK293T ELG1-luciferase reporter, luminescence, 16 h; DNA damage induced by 5-fluorouridine | Potency, µM (doses to about 46.1 µM), inactives show at the top dose activity change, negative = inhibition, hits mostly inhibitors; also: potency is read from the fitted curve at half-maximal effect; nearly all actives have a fitted effect of over 55% in size
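HEK293T cells expressing luciferase-tagged ELG1 (2,000/well) received 5-Fluorouridine plus compound or DMSO for 16 hr at 37 °C. Luciferase was read by ONE-Glo luminescence after 30 min at room temperature.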
DT40 TDP1 CPT = DT40-hTDP1 cell growth loss with CPT | chicken DT40 Tdp1-/-;hTDP1 cells + 20 nM CPT, ATP luminescence, 48 h | Potency, µM (titrated, usually from 46.2 µM), for the others: at the highest dose activity change, negative = growth inhibition, actives largely listed as inhibitors | 12% of 420,000 active; also: potency is read from the fitted curve at half-maximal effect; nearly all actives have a fitted effect of over 55% in size
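Cell growth measured by CellTiter-Glo luminescence after a minimum 48 h, 37 C compound exposure with 20 nM CPT in Tdp1-knockout DT40 cells stably expressing hTDP1, seeded 400/well; qHTS titration format.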
TDP1 cell noCPT = qHTS for Inhibitors of human tyrosyl-DNA phosphodiesterase 1 (TDP1): qHTS in cells in absence of CPT | 15% of 420,000 active | DT40 Tdp1-/- hTDP1 cells, no CPT, ATP luminescence, 48 h | AID 686978, 2013 | Potency, µM (doses to about 46.2 µM), for the others: at the highest dose activity change, negative = growth inhibition, usual class: inhibitors; also: potency is read from the fitted curve at half-maximal effect; nearly all actives have a fitted effect of over 55% in size
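Readout: luminescence from CellTiter-Glo after 30 min in the dark at RT. Cells: DT40 Tdp1-/- with stable hTDP1, 400/well. Exposure: compounds alone, ≥48 hr, 37 °C.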
* marks the source's active call; other numbers are inactive results; ? = inconclusive; · = no result shown; [ ] = dose if it differs, or a comment. Shown are actives, neighbours in structure and some others; about 19% of the full set was active somewhere. Unless noted, calls follow the shape of the dose curve; as a rule, active = well fitted curve in the direction sought with a large enough effect; inconclusive = small, poorly fitted or top-dose-only effect, or another doubt; inactive = no such curve, though single readings can be large; an effect the other way counts as inactive or inconclusive. Unless noted, % is scaled to controls: 0 for no effect and ±100 for the full control effect.

SMILES	HT1080 IDH1KD tx	IL1B secr inh	HT1080-NT tox	ELG1 repair inh	DT40 TDP1 CPT	TDP1 cell noCPT
Cc1ccc(-c2[nH]ncc2CNCc2ccc(CN(C)C)cc2)cc1	·	·	·	·	13µM*	22µM*
COc1ccc(Nc2ncnc3c2c(C)c(C)n3CCCN(C)C)cc1	-24%	-10	-4%	?	34%	2%
COc1nnc(-c2ccc(C)c(S(=O)(=O)NC(C)C)c2)c2ccccc12	2%	0	14%	-12%	-16%	?
COC(=O)c1[nH]c2cccc(OC)c2c1NC(=O)CCN1CCSCC1	1%	21	4%	-1%	0%	-19%
Cc1ccc(-c2ccc(CN3C(CC(C)C)C(=O)N(Cc4cn(CC5CCCCC5)nn4)CCS3(=O)=O)cc2)cc1 (configuration not stated)	?	6	-24%	·	21µM*	16µM*
COc1ccc(Br)cc1/C=C\C(=O)NCc1cccnc1	-15%	-27	-7%	?	1%	?
CCc1ccc(NC(=O)CSc2nc3ccccc3nc2Cc2ccc(C)cc2)cc1	·	·	·	·	?	16µM*
Cc1nc2nncn2c(Nc2ccccc2)c1C	·	·	·	·	21µM*	18µM*
CCC1Sc2ccc(S(=O)(=O)Nc3ccc(OC)cc3)cc2NC1=O (configuration not stated)	0%	39	-4%	-12%	?	?
O=C(C[n+]1ccc(-c2cc(C(=O)Nc3cccc(C(F)(F)F)c3)c3ccccc3n2)cc1)c1cccc([N+](=O)[O-])c1	?	-27	-28%	-5%	?	23µM*
O=C(Cn1c(=O)n(Cc2ccccc2)c(=O)c2ccccc21)NCc1ccco1	-5%	?	0%	14%	?	?
Cn1c(N2CCC(C(N)=O)CC2)nc2c1c(=O)n(Cc1ccc(Cl)cc1)c(=O)n2C	-13%	17	-16%	-16%	-13%	-15%
CSc1ncnc2c1ncn2CCCNCC(c1ccccc1)c1ccccc1	-10%	-3	-7%	·	?	26µM*
CN1CCc2c(C#N)c(N3CCOCC3)nc(NCC3CCCO3)c2C1 (configuration not stated)	-1%	70	2%	-1%	-7%	1%
Cc1ccc(S(=O)(=O)c2nnn3c2nc(NC2CCN(Cc4ccccc4)CC2)c2ccccc23)cc1C	-16%	-7	-3%	-14%	12µM*	5.8µM*
COc1cccc(-c2cccc3c2NC(=O)C3(C)Cc2cccc(F)c2)c1 (configuration not stated)	?	13	?	·	?	21µM*
CCCCCCN1C[C@H](O)[C@@H](n2cc(C3CC3)nn2)C[C@@H]1c1ccc(C)cc1	-2%	-4	0%	·	?	26µM*
O=C(Nc1ccc(C(F)(F)F)cc1)c1cc(S(=O)(=O)N2CCCc3ccccc32)ccc1F	·	·	·	·	7.3µM*	10µM*
CCOC(=O)c1c(-c2ccccc2)nc2ccc(Cl)cn12	4%	14	6%	-8%	?	16µM*
COc1ccc2c(-c3ccccc3)cc(SCC(=O)N(C)C)nc2c1	-16%	-68*	0%	?	?	?
Cc1ccc(NC(=O)Cc2ccccc2F)cc1S(=O)(=O)N1CCCCCC1	-24%	-4	0%	12µM*	?	?
C=CCN1c2ccccc2[C@]23C[C@@H](C(=O)OC)N(C(=O)c4ccc(Br)cc4)C2=NC(C(=O)OC)=C(C(=O)OC)[C@H]13	?	36	18µM*	?	?	?
CC(=O)N1c2ccc(S(=O)(=O)N(C)CC(=O)NCc3ccc(C)cc3)cc2CC1C (configuration not stated)	-1%	0	3%	?	-20%	-7%
O=C(N/N=C/c1ccc(O)c(O)c1)c1ccc(CSc2cccc3cccnc23)cc1	-20%	2	-21%	-6%	?	8.2µM*
Cc1ncoc1C(=O)N1CCCC(C(=O)Nc2cccc(-c3ccc(F)cc3)c2)C1 (configuration not stated)	-2%	-9	-5%	-14%	?	18µM*
SMILES	HT1080 IDH1KD tx	IL1B secr inh	HT1080-NT tox	ELG1 repair inh	DT40 TDP1 CPT	TDP1 cell noCPT
Nc1c(C(=O)N2CCCCCC2)oc2ccccc12	2%	14	4%	?	-23%	?
COc1ccc(-c2cc(C(=O)NCCc3ccc(OC)c(OC)c3)c3ccccc3n2)cc1	·	·	·	·	18µM*	12µM*
CC1Cc2ccccc2N1C(=O)CSC1=NCCS1 (configuration not stated)	-5%	-20	10%	-2%	10µM*	?
OCCCNCc1ccc(N(c2ccccc2)c2ccccc2)cc1	16µM*	-94*	?	-12%	16µM*	21µM*
CCNc1nc(N)nc(-c2cc(Cl)ccc2O)n1	23µM*	-85*	16µM*	?	?	21µM*
COc1ccccc1-c1ccnc(-n2ncc(C(=O)NCCc3cccnc3)c2C)n1	·	·	·	·	4%[9.04 µM]	-2%
COc1ccc(N/C=C/C(=O)c2ccc(OC)c(OC)c2)cc1	?	-14	?	?	-17%	?
COc1ccc(NC(=O)CC2C(=O)N(C)C(=S)N2Cc2ccc3c(c2)OCO3)cc1 (configuration not stated)	-7%	12	-6%	-2%	2%	-2%
CCc1ccccc1NC(=O)CN(C)C(=O)Cn1ncc(Cl)c(Cl)c1=O	?	-108*	?	?	5.8µM*	6.5µM*
C/C(CC(=O)Nc1cccc(Br)c1)=N\NC(=O)c1ccc(O)cc1O	3%	-3	-3%	21%	16%	4%
CCOc1ccccc1NC(=O)c1cc2c(=O)n(Cc3cccnc3)ccc2nc1C	·	·	·	·	-27%	-22%
COc1ccc(CCNC(=O)c2cccc3ccccc23)cc1OC	-1%	0	2%	-7%	7%	8%
O=C(Cc1ccc(Cl)cc1)Nc1ncc([N+](=O)[O-])s1	?	33	?	?	3%	-29%
COc1ccc(NC(=O)C(OC(=O)Cn2cnc3c2c(=O)n(C)c(=O)n3C)c2ccccc2)cc1Cl (configuration not stated)	-1%	-13	9%	·	1%	12%
COc1ccc(C=CC(=O)c2c(OC)cc(OC)c(OC)c2O)cc1	?	-63*	-21%	·	?	?
COCCCn1cnnc1SC(C)C(=O)Nc1ccc(S(=O)(=O)N2CCOCC2)cc1 (configuration not stated)	4%	2	1%[9.24 µM]	0%	2%	3%
Cc1ccc(S(=O)(=O)N2CCC(=O)N(C(COCc3cccc(C(F)(F)F)c3)C(C)C)CC2)cc1 (configuration not stated)	-28%	-5	-14%	-28%	16µM*	21µM*
COc1cc([N+](=O)[O-])c(C)cc1NC(=O)c1ccc(OC)c(OC)c1	17%	-17	5%	·	-18%	?
